We go through 13 compounds from PubChem BioAssay (Tox21).

Structures are written as SMILES. A number with no mark means an inactive call. Results filed as inconclusive are left out. Activity calls are given as the source filed them. Unless noted, the call rests on the fitted dose curve.

Test [1] in a line: Nuclear factor erythroid 2-related factor 2/antioxidant responsive element (Nrf2/ARE) small molecule agonists: qHTS cell viability counter screen in human keratinocytes (AID 1919968; active means well fitted curve in the direction sought with a large enough effect in the repeat runs; an effect the other way counts as inactive or inconclusive; further: nearly all actives have a fitted effect of over 55% in size; further: potency means the concentration at half of the fitted maximal effect). In short, it runs like this: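 Stably transfected HaCaT (KeratinoSens), 1,500/well. Test agents in DMSO were applied for 23 h, 37 C/5% CO2. CellTiter-Fluor was incubated 1 h before the fluorescence read.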
Background: qHTS replaces the single test concentration by a dilution series.

Test [2] can be described thus: Nuclear factor erythroid 2-related factor 2/antioxidant responsive element (Nrf2/ARE) small molecule agonists: luciferase reporter gene qHTS assay in human keratinocytes (AID 1919969). Further: nearly all actives have a fitted effect of over 35% in size. Further: potency means the concentration at half of the fitted maximal effect. Background: In a reporter assay the amount or activity of a reporter protein is the signal.
The target of test [3] is Gonadotropin-releasing hormone receptor (Homo sapiens) (UniProt P30968). In words: Human gonadotropin-releasing hormone receptor (GnRHR) small molecule agonists, calcium flux assay in GnRHR-HEK293 cells (AID 1920063). Further: nearly all actives have a fitted effect of over 35% in size. In a few lines:
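Stable human GnRHR HEK293 line. 18 h plating, then calcium dye for 1 h at 37 C. Agonist-mode compound addition from DMSO stocks; fluorescence monitored 3 min.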
A general note: Calcium flux is commonly read through the fluorescence of an indicator in the cells.

In test [4] the target is KiSS-1 receptor (Homo sapiens) (UniProt Q969F8). In words: Human kisspeptin (KISS1R) small molecule agonists, calcium flux assay in KISS1R-HEK293 cells (AID 1920064; active means well fitted curve in the direction sought with a large enough effect in the repeat runs; an effect the other way counts as inactive or inconclusive). In short, it runs like this: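 After overnight (18 h) culture at 37 C/5% CO2, human KISS1R-HEK293 cells received calcium dye for 1 h, then test compound; emission at 540 nm (excitation 480 nm) was tracked for 3 min.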

Test [5] in a line: G protein-coupled receptor (GPCR) small molecule agonists, calcium flux assay: HEK293 wild type cell line counter screen (AID 1920065). In short, it runs like this: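 Following 18 h incubation at 37 C/5% CO2, plates got calcium dye for 1 h; compounds, ATP or DMSO were then pinned in and fluorescence followed kinetically (480/540 nm).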
Test [6] is described as follows: p53 small molecule agonists, cell-based qHTS assay with human liver microsomes: qHTS cell viability counter screen (AID 1963579). Further: nearly all actives have a fitted effect of over 45% in size. In a few lines:
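Cytotoxicity counter screen: p53RE-bla, 4,000 cells/well; 5 h settle, 37 C/5% CO2; cpd + HLM 0.5 mg/mL + NADPH 0.5 mg/mL (final); 16 h, 37 C; CellTiter-Glo, 30 min RT, luminescence.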

Test [7] in a line: p53 small molecule agonists, cell-based qHTS assay with rat liver microsomes: qHTS cell viability counter screen (AID 1963580). Further: nearly all actives have a fitted effect of over 45% in size. In short, it runs like this: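 After the beta-lactamase ratio was read, CellTiter-Glo was added to the same wells and luminescence measured at 30 min; cells had been treated 16 h at 37 C with compounds, rat liver microsomes and NADPH (0.5 mg/mL final each).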

Test [8] addresses 5-hydroxytryptamine receptor 2A (Homo sapiens) (UniProt P28223). In words: 5-hydroxytryptamine receptor 2A (HTR2A) small molecule antagonists, cell-based qHTS assay (AID 1963586). Further: nearly all actives have a fitted effect of over 45% in size. In a few lines:
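CHO cells stably expressing human HTR2A were plated for 18 h at 37 C, then loaded with calcium dye for 1 h. Compounds were preincubated 5 min at room temperature before DOI (4 nM solution) was added. Kinetic fluorescence was read for 3 min.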

Test [9] has the same target. In words: 5-hydroxytryptamine receptor 2A (HTR2A) small molecule agonists, cell-based qHTS assay (AID 1963587). Further: nearly all actives have a fitted effect of over 30% in size. In a few lines: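 CHO cells stably expressing human HTR2A, plated 18 h, loaded with calcium dye 1 h at 37 C. Agonist mode: compounds added and intracellular calcium fluorescence recorded kinetically for 2 min at 1 sec intervals.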
The target of test [10] is Muscarinic acetylcholine receptor M1 (Homo sapiens) (UniProt P11229). In words: Cholinergic receptor muscarinic 1 (CHRM1) small molecule antagonists, cell-based qHTS assay (AID 1963588). Further: nearly all actives have a fitted effect of over 40% in size. In a few lines:
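Compounds were tested at 15 concentrations in three independent runs. Dye-loaded CHRM1-CHO cells were exposed 5 min at room temperature before stimulation by acetylcholine added at 50nM. Intracellular calcium was read kinetically on FDSS for 3 min.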

For test [11] the target is unchanged. In words: Cholinergic receptor muscarinic 1 (CHRM1) small molecule agonists, cell-based qHTS assay (AID 1963589). Further: nearly all actives have a fitted effect of over 35% in size. In short, it runs like this:
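Kinetic fluorescence (1 s intervals) of calcium-sensitive dye in human M1 CHO cells after compound addition; cells pre-incubated 18 h at 37 C/5% CO2 and dye-loaded 1 h.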

Test [12] is described as follows: cAMP Responsive Elements (CRE) small molecule agonists, cell-based qHTS assay (AID 1963590). In a few lines:
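Test agents in DMSO were incubated 3 h at 37 C/5% CO2 with CRE-bla HEK 293T cells seeded 18 h earlier; LiveBLAzer B/G FRET substrate was added and read after 2 h at room temperature.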

A short description of test [13]: cAMP Responsive Elements (CRE) small molecule antagonists, cell-based qHTS assay (AID 1963591; active means well fitted inhibition curve with a large enough effect in the signal ratio in the repeat runs, not every such curve was filed as active; the % refers to the signal ratio). In a few lines: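 Reporter line CRE-bla HEK 293T in dialyzed-FBS DMEM; cells preincubated 18 h, treated 3 h with compound plus NKH477 (0.25 uM final); LiveBLAzer FRET, 2 h RT.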
The target in test [14] is Beta-2 adrenergic receptor (Homo sapiens) (UniProt P07550). In words: Adrenergic beta2 receptor (ADRB2) small molecule antagonists, cell-based qHTS assay (AID 1963592). Further: nearly all actives have a fitted effect of over 50% in size. Further: potency means the concentration at half of the fitted maximal effect. On activity change, negative = inhibition: series mostly up to about 92 µM. In short, it runs like this:
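Assay format: CHO-ADRB2 cells, 18-20hr seeding at 37C/5% CO2, then compound plus 1nM isoproterenol agonist mix for 0.5hr RT. Homogeneous time-resolved fluorescence cAMP detection after 1hr, expressed as 665/615 nm ratio.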

Test [15] has as its target D(2) dopamine receptor (Homo sapiens) (UniProt P14416). In words: Dopamine D2 receptor (DRD2) small molecule agonists, cell-based qHTS assay (AID 1963594). Further: nearly all actives have a fitted effect of over 35% in size. In short, it runs like this: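 HEK293 cells stably expressing human DRD2, pre-treated with PDE inhibitor Ro20-1724 (0.1 mM final) and compound 10 min at room temperature, then stimulated with NKH477 (200nM […]) for 30 min. cAMP read by HTRF (665/620 nm).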

Test [16] can be described thus: p53 small molecule agonists, cell-based qHTS assay: qHTS cell viability counter screen (AID 1963581). Further: nearly all actives have a fitted effect of over 45% in size. In short, it runs like this: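 qHTS counter screen: 16 h compound exposure at 37 C of p53RE-bla HCT-116 cells (4,000 per well, seeded 5 h prior), cell viability by ATP luminescence.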
The target of test [17] is Beta-2 adrenergic receptor (Homo sapiens) (UniProt P07550). In words: Adrenergic beta2 receptor (ADRB2) small molecule agonists, cell-based qHTS assay (AID 1963593).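 Further: CHO cells stably overexpressing human ADRB2.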 In short, it runs like this: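 CHO cells stably over-expressing ADRB2 were plated overnight at 37C, then dosed with compounds plus a stimulation mix containing 100uM IBMX and 25uM Ro-20-1724 for 0.5hr at room temperature. cAMP was measured by HTRF competition, 1hr.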

For test [18], the target named is D(2) dopamine receptor (Homo sapiens) (UniProt P14416). In words: Dopamine D2 receptor (DRD2) small molecule antagonists, cell-based qHTS assay (AID 1963595; active means well fitted inhibition curve with a large enough effect in the signal ratio in the repeat runs, with a control signal flat; the % refers to the signal ratio; further: potency means the concentration at half of the fitted maximal effect). In a few lines:
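Human DRD2 antagonist qHTS measuring cAMP by HTRF. The cells are exposed to compound for 10 min, then to NKH477 (200 nM) and quinpirole (12 nM) for 30 min at RT, with Ro20-1724 (0.1 mM) present throughout.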
On the % scale 0 is the no-effect control and ±100 the full control effect.

5-hydroxytryptamine receptor 2A (Homo sapiens), sequence (P28223 whole entry, looked up): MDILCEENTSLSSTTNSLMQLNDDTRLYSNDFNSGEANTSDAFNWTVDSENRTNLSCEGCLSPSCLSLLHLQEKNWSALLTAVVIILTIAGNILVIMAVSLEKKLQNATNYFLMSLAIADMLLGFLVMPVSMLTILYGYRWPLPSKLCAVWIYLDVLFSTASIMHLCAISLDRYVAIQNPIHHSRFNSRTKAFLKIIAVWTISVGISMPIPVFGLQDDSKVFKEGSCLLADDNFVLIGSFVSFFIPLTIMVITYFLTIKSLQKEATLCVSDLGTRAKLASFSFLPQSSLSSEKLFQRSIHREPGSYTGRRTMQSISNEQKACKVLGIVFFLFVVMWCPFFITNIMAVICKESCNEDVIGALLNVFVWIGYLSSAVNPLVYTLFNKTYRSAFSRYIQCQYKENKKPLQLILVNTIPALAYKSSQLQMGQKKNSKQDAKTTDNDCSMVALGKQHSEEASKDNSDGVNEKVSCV
D(2) dopamine receptor (Homo sapiens), sequence (P14416 whole entry, looked up): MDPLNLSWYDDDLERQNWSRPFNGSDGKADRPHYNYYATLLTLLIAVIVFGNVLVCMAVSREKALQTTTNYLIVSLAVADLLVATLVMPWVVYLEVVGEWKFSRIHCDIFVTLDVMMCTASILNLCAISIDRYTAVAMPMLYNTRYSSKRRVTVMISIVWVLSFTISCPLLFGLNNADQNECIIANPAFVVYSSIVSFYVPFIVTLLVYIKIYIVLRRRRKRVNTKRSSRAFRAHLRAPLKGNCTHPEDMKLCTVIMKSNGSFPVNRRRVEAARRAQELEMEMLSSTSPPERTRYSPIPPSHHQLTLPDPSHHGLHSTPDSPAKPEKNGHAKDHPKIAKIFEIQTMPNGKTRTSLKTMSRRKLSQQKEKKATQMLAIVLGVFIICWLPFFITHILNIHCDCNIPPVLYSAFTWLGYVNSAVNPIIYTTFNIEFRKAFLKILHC
Gonadotropin-releasing hormone receptor (Homo sapiens), sequence (P30968 whole entry, looked up): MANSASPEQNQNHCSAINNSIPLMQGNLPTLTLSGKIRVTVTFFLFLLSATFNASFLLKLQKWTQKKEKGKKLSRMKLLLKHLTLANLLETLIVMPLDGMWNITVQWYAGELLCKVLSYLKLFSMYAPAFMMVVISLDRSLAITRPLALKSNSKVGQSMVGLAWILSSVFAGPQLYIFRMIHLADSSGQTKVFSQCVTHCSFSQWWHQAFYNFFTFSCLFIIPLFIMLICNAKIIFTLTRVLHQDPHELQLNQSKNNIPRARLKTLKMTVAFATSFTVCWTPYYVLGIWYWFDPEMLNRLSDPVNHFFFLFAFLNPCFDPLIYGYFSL
Muscarinic acetylcholine receptor M1 (Homo sapiens), sequence (P11229 whole entry, looked up): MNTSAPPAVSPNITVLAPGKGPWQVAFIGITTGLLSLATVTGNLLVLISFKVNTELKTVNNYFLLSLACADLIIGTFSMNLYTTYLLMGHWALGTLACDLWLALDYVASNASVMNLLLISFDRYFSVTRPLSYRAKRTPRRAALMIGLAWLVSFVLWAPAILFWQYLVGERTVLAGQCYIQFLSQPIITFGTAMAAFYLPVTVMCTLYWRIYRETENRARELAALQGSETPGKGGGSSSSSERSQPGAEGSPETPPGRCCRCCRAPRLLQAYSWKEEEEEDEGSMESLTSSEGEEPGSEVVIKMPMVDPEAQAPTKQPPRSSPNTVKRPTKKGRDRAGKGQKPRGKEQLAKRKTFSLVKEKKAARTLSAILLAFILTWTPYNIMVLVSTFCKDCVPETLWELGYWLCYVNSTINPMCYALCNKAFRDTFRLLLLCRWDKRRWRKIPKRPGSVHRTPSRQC
Beta-2 adrenergic receptor (Homo sapiens), sequence (P07550 whole entry, looked up): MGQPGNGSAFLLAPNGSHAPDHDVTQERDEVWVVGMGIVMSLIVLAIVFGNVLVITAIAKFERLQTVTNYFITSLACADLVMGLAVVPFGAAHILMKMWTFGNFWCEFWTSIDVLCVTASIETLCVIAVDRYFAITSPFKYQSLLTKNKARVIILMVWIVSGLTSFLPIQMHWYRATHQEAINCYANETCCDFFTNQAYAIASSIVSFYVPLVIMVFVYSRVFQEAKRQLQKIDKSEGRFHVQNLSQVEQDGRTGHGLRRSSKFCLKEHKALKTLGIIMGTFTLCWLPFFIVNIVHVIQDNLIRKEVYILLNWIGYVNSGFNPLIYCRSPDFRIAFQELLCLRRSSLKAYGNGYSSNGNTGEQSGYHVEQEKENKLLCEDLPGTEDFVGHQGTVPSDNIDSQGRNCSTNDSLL
KiSS-1 receptor (Homo sapiens), sequence (Q969F8 whole entry, looked up): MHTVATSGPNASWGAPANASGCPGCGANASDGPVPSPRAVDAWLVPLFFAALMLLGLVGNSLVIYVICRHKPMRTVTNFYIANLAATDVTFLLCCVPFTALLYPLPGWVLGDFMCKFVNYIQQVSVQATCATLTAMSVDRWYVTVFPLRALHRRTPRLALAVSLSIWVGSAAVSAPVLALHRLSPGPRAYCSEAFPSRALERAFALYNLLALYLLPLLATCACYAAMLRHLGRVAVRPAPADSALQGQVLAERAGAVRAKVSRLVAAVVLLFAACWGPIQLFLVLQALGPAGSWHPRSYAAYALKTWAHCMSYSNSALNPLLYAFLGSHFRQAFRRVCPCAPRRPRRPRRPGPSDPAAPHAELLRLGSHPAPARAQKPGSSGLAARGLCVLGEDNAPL

Consider `CCC(=O)C1CC(C(C)C)CC=C1C` (stereo not drawn), for which the Potency entry in [1], in [2], in [3], in test [4], in test [5] and in [6] was “inactive” throughout. For the same compound, the Potency entry in [7], in test [8], in [9], in test [10], in test [11] and in test [12] was “inactive” each time. Moreover, the Potency result in test [13], in [14] and in test [15] was “inactive” in each case.

Turning to `Cc1ccc(Cl)c(Nc2ccccc2C(=O)O)c1Cl`, the Potency entry in test [1], in [2], in test [3], in [4], in [5] and in test [6] was “inactive” each time. Moreover, the Potency entry in test [7], in [16], in test [14], in test [17], in test [15] and in [18] was “inactive” in each case.

For `CCN1CCN(C(=O)N[C@@H](C(=O)N[C@@H]2C(=O)N3[C@@H]2SC(C)(C)[C@H]3C(=O)O)c2ccccc2)C(=O)C1=O`, the Potency result in [1], in [2], in test [3], in test [4], in [5] and in test [6] was “inactive” each time. Moreover, the Potency entry in [7], in test [16], in test [12], in test [13], in test [14] and in test [15] was “inactive” each time. Further, the Potency result in [18] is “inactive”.

In the case of `Cc1c(F)c(N2CCNC(C)C2)cc2c1c(=O)c(C(=O)O)cn2C1CC1` (stereo not drawn), the Potency entry in test [1], in [2], in [3], in test [4], in [5] and in test [6] was “inactive” in each case. Further, the Potency result in test [7], in test [16], in [14], in test [17] and in test [18] was “inactive” in each case.

In the case of `CC(Cc1ccccc1)(NC(=O)CN)c1ccccc1` (stereo not drawn), the Potency result in [1], in test [2], in test [3], in test [4], in test [5] and in test [6] was “inactive” throughout. The Potency result in test [7], in test [8], in test [9], in [11], in test [12] and in test [13] was “inactive” in each case. Besides, the Potency result in test [14], in test [17] and in test [18] was “inactive” each time.

As for `CC1(C)O[C@@H]2C[C@H]3[C@@H]4C[C@H](F)C5=CC(=O)C=C[C@]5(C)[C@H]4[C@@H](O)C[C@]3(C)[C@]2(C(=O)CO)O1`, the Potency entry in test [1], in test [2], in [3], in [4], in test [5] and in test [6] was “inactive” in each case. The Potency result in test [7], in [16], in [14], in test [17], in test [15] and in [18] was “inactive” in each case.

`Nc1ccc(Oc2ccc(N)c(N)c2)cc1`: the Potency result in [1], in test [3], in test [4], in [5], in test [6] and in [7] was “inactive” each time. For the same compound, the Potency entry in [8], in [9], in test [10], in test [11], in test [12] and in [13] was “inactive” throughout. Besides, the Potency result in test [17] and in test [18] was “inactive” in each case. For the same compound, the Potency in [2] was 6.11 µM (active).

As for `CC(C)(CO)[C@@H](O)C(=O)NCCCO`, the Potency result in [1], in test [2], in test [3], in test [4], in [5] and in test [6] was “inactive” each time. Further, the Potency entry in test [7], in test [16], in [12], in test [13], in test [14] and in test [15] was “inactive” in each case.

In the case of `Nc1ccccc1Nc1ccccc1`, the figures for the Potency in test [1] and in [2] were 48.7 µM (active) and 21.8 µM (active), respectively. Besides, the Potency result in [3], in test [4], in test [5], in test [6], in test [7] and in [8] was “inactive” each time. For the same compound, the Potency entry in test [9], in [10], in [11], in test [13], in test [15] and in test [18] was “inactive” in each case.

Turning to `CCOc1ccccc1OCCN[C@H](C)Cc1ccc(OC)c(S(N)(=O)=O)c1`, the Potency entry in [1], in test [2], in [3], in test [4], in test [5] and in test [6] was “inactive” throughout. The Potency result in test [7], in test [8], in [10], in [11], in test [12] and in test [13] was “inactive” in each case. Further, the Potency was 8.41 µM (active) in test [14] and 1.19 µM (active) in test [18].

On to `CC(=O)OCC(=O)[C@@]12OC(C)(C)O[C@@H]1C[C@H]1[C@@H]3C[C@H](F)C4=CC(=O)C=C[C@]4(C)[C@@]3(F)[C@@H](O)C[C@@]12C`, for which the Potency result in test [1], in test [2], in test [3], in [4], in [5] and in test [6] was “inactive” throughout. Besides, the Potency entry in test [7], in test [16], in test [14], in test [15] and in test [18] was “inactive” each time.

With `NC(N)=NCCN1CCCCCCC1`, the activity change, negative = cytotoxicity was -3.49% [at 0.349 µM] in test [1], 14.9% [at 0.249 µM] in test [6], 0.194% [at 0.249 µM] in test [7] and -15.6% [at 0.249 µM] in [16]. Moreover, the activity, positive = activation in [2] was 3.17% [at 0.349 µM]. Further, in [3], the activity change was -0.022% [at 0.217 µM, hits give high values]. In addition, the activation in test [4] is 0.591% [at 0.29 µM]; in test [5], 0.864% [at 0.217 µM]; in test [12], -1.51% [at 0.349 µM]; in test [17], 1.36% [at 0.349 µM]; in [15] it was -6.8% [at 0.349 µM]. Also, the activity change, negative = inhibition was 0.0219% [at 0.349 µM] in test [13], 5.36% [at 0.349 µM] in test [14] and -0.0361% [at 0.348 µM] in test [18].

For the compound `NCCNC(=O)c1ccc(Cl)cn1`, the Potency result in test [1], in test [2], in test [3], in [4], in test [5] and in test [6] was “inactive” each time. Also, the Potency result in [7], in [8], in [10], in [11], in test [13] and in [14] was “inactive” each time. Also, the Potency entry in [17], in [15] and in test [18] was “inactive” throughout.
